Screens deposited in PubChem by National Center for Advancing Translational Sciences (NCATS).
The list is not random: actives were taken first. Their share in the collection is about 2.4%.
D2 PAM-1 – positive allosteric modulators of human D2 dopamine receptor. P14416. DiscoveRx D2 beta-arrestin cells, luminescence, 90 min; 100% = 57 uM dopamine signal. potentiation, % (no concentration beside the values). 360,000 tested, 0.23% active; in the data active = potentiation above about 50%; inconclusive = mostly about 30% to 49%
Target sequence (P14416 whole entry, looked up): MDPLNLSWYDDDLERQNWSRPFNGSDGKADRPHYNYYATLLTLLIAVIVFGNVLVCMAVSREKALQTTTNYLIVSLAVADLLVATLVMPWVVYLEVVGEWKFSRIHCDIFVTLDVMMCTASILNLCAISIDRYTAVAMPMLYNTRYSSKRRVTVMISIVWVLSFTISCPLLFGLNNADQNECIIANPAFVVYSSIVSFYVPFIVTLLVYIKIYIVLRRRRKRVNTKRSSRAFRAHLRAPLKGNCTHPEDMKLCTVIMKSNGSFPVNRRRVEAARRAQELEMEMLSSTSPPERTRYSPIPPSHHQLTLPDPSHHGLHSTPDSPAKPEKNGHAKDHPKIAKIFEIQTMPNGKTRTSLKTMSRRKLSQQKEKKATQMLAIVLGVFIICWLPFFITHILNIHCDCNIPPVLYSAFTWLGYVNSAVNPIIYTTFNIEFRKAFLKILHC
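PathHunter beta-arrestin assay in DiscoveRx D2 cells. Compounds were added with an EC20 of dopamine (50 nM final) for 90 min at 37 deg C. Luminescence was read 1 h after detection reagent, with 57 uM dopamine as the EC100 control.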
D2 PAM-2 – positive allosteric modulators of human D2 dopamine receptor; AID 485347; HEK293 T-REx D2, calcium flux, EC20 dopamine potentiation; potentiation, % at 10 µM; 340,000 tested, 0.34% active;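 active = potentiation over 3 SD above the plate norm, cut at about 30% in these data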; also: 0% is about no effect
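Primary screen. Calcium kinetics in induced HEK293 T-REx D2 cells: compound pre-addition 180 s, EC20 dopamine, 180 s more.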
D2 antagonist – D2 dopamine receptor (human) antagonism | 340,000 tested, 2% active | HEK293 TREx D2 cells, calcium flux, dopamine EC80 | P14416 | inhibition, % at 10 µM; in the data active = inhibition above about 30%; inactive = below that, where a call was filed; also: 0% is about no effect
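In this primary screen, negative modulation is detected by tracking calcium flux after an EC80 dopamine challenge in inducible HEK293 T-REx D2 cells preexposed to test compound for 180 s.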
D2 ag-1 – D2 dopamine receptor (human) agonism. P14416. HEK293 T-REx D2 cells, calcium flux agonist mode. activation, % at 2 µM. 340,000 tested, 0.53% active;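 active = activation over 3 SD above normal in the single-dose calcium agonist read, cut at about 30% in these data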; also: 0% is about no effect
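Agonism is scored from calcium flux in a force-coupled, inducible HEK293 cell line expressing D2, read kinetically for 180 s after compound addition against dopamine controls.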
D2 ag-2 – agonists of human D2 dopamine receptor (beta-arrestin). 360,000 tested, 0.084% active. DiscoveRx PathHunter D2 beta-arrestin, luminescence, 90 min; 100% = 57 uM dopamine signal. activation, % (no concentration beside the values); in the data active = activation above about 40%; inconclusive = between about 15% and that limit
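Agonist mode: compounds alone added to overnight-plated D2 PathHunter cells for 90 min at 37 C, with 57 uM final dopamine (EC100) defining full response. Beta-arrestin recruitment detected by chemiluminescent reagent, read after 1 h at ambient temperature.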
Active calls of the source: *; ? = inconclusive; . = no result shown.

SMILES	D2 PAM-1	D2 PAM-2	D2 antagonist	D2 ag-1	D2 ag-2
COc1ccc(-c2cc(=O)oc3cc(OC(C)C(=O)NC(Cc4c[nH]c5ccc(O)cc45)C(=O)O)ccc23)cc1 (stereo not given)	-14	-5	-22	5	4
CCC1(c2ccc(Cl)cc2)NC(=O)N(Cc2ccc(C(=O)OC)cc2)C1=O (stereo not given)	7	35*	4	2	1
COc1cccc(CSc2nc3n(n2)C(CC(C)C)C(C(=O)Nc2ccccc2C)=C(C)N3)c1 (stereo not given)	.	3	.	.	.
COc1ccccc1NC(=O)Cn1c(=O)n(C)c(=O)c2sc3c(c21)COC(C)(C)C3	-9	-5	32*	0	4
COc1ccccc1N1CCN(CC(O)COc2c(OC)cccc2OC)CC1 (stereo not given)	-13	-30	123*	15	2
Nc1c(-c2ccccc2)cnn1-c1cccc(Cl)c1	-2	6	-5	1	6
S=c1[nH]nc(C2CCCCC2)n1/N=C/c1ccc(Br)cc1	-4	5	36*	2	13
CCOc1ccc(NC(=O)C(=O)NCCc2csc(-c3ccc(F)cc3)n2)cc1	.	-6	.	1	.
Cc1ccccc1/C=C/c1nc2ccccc2c(=O)[nH]1	-9	3	0	0	2
Cc1ccc(-c2cnc(-c3ccncc3)o2)cc1	-5	6	32*	0	2
CCOc1ccc(S(=O)(=O)NCCC(=O)NCC(c2ccccc2OC)N2CCCC2)cc1 (stereo not given)	-4	-3	-10	0	-2
COc1cccc(-c2nc3ccccc3s2)c1O	-2	1	-4	-1	-3
CCc1nc2ccc(C(=O)NCCC(C)C)cn2c1N(CC)CCOC	-7	.	.	.	-4
CC(C)(C)N(Cc1ccccc1)C(=O)COC(=O)C1CCN(c2ccc(C(F)(F)F)cn2)CC1	-15	59*	-17	0	-6
COc1ccc(Cl)cc1NC(=O)NCC1CCN(Cc2cc(C)ccc2C)CC1	-6	-28	55*	1	-3
Cc1c(NC(=O)c2ccc(C(C)(C)C)cc2)cccc1[N+](=O)[O-]	14	-6	-9	-1	4
Cc1ccc(NC(=O)C2CC(=O)NC(N3CCCCC3)=N2)cc1Cl (stereo not given)	-28	-19	71*	-1	-3
COC(=O)c1nn(-c2cccc(C)c2)c2nnc(Cc3ccccc3)c(=O)n12	11	-12	63*	0	5
Cc1ccc(N=C(NO)c2nonc2N)c(C)c1	-2	-4	9	1	0
COc1ccccc1CNc1ccc(-c2nc(-c3ccco3)no2)cc1[N+](=O)[O-]	.	-20	.	-1	.
Cc1cc(C)cc(NC(=O)N2CCC(N3CCCCC3)CC2)c1	.	-8	.	-1	.
COc1ccccc1N1CCN(C2CCCN(C(=O)c3cc(C)oc3C)C2)CC1 (stereo not given)	-33	2	-2	-1	-1
CC(OC(=O)c1ccc(NC(=O)CC#N)cc1)C(=O)NCCC1=CCCCC1 (stereo not given)	4	-3	38*	0	0
CCCNC(=O)c1ccc(COc2ccc(CCC)cc2OC)o1	0	6	0	-2	4
N#Cc1ccccc1NC(=O)CN1CCN(c2ccccn2)CC1	-1	-4	-2	10	8
SMILES	D2 PAM-1	D2 PAM-2	D2 antagonist	D2 ag-1	D2 ag-2
Brc1ccccc1-c1nnc(COc2ncnc3ccccc23)o1	-5	-13	-7	1	-2
COc1ccc(NC(=O)c2ccco2)cc1NC(=O)COc1cc(C)ccc1C(C)C	.	.	.	0	.
CCOc1ccc(-c2c(C(=O)N/N=C/c3cccs3)nnn2-c2nonc2N)cc1	-9	23	16	1	?
Cc1ccccc1OCC(O)Cn1c(=N)n(CCN2CCOCC2)c2ccccc21 (stereo not given)	-12	40*	-14	-2	-2
CS(=O)(=O)N1CCN(c2ccccc2NC(=O)c2cccnc2Cl)CC1	-5	-1	33*	0	-4
CCOC(=O)C1=C(CC)Nc2ccccc2N=C1NC(=O)Nc1ccccc1OC	-17	-26	51*	-1	-4
CCSc1nnc(NC(=O)c2ccc(Br)s2)s1	-18	0	-11	1	-2
CC(C)(C)OC(=O)N[C@H](C(=O)OC(C)(C)C)c1ccc(C(F)(F)F)cc1	-6	5	.	.	-2
O=C(C1CCN(Cc2cccs2)CC1)N1CCN(Cc2ccc3c(c2)OCO3)CC1	-16	.	-3	1	-1
CCn1cc(C(=O)N[C@@H](C)C(=O)OC)c(=O)c2cc3c(cc21)OCO3	-3	-4	44*	1	-4
O=C(NCC(c1ccco1)N1CCCC1)c1cc2ccccc2s1 (stereo not given)	-3	-22	35*	0	7
COc1ccccc1NC(=O)NCC(c1ccco1)N1CCCCC1 (stereo not given)	-28	-15	39*	0	-4
O=C(Cn1c(=O)oc2cc(S(=O)(=O)N3CCCCC3)ccc21)Nc1cccc(Cl)c1	.	-16	.	0	.
Cc1noc(C)c1CSc1nc2[nH]ncc2c(=O)n1-c1ccccc1	-6	32*	-28	0	-3
COc1cc(N)c(Cl)cc1C(=O)OCC(=O)N1CCc2ccccc21	-3	7	-3	1	1
CCCC[n+]1ccn(-c2nc3c([N+](=O)[O-])cccc3n2C)c1	-69	-8	34*	0	-7
CCc1ccc(S(=O)(=O)c2nnn3c2nc(NCc2cccs2)c2sccc23)cc1	.	4	.	0	.
COc1ccc(C(NC(=O)C2CCN(CCOc3ccc(Cl)cc3Cl)CC2)c2cccs2)cc1 (stereo not given)	-18	.	.	.	70*
O=[N+]([O-])c1ccccc1OCCCNCc1ccccc1	-19	-17	38*	0	-4
CCC(C)(C)n1nnnc1C(c1ccccc1)N1CCc2ccccc2C1 (stereo not given)	-7	9	3	-1	1
COc1cc(NC(=O)c2ccc3c(SCC(=O)O)c4c(nc3c2)CCC4)cc(OC)c1OC	-10	-11	36*	-1	-2
Cc1ccc(S(=O)(=O)N2[C@@H](c3cccc(C)c3)C(C(=O)O)=C[C@H]2CC2CCCC2)cc1	-6	.	.	.	0
CCOC(=O)c1c(CN2CCOCC2)oc2ccc(OC)cc12	-11	31*	-11	0	-3
COc1cccc2c1Oc1ncccc1N(C(=O)CCC(=O)NCCC(C)C)C2	.	-10	.	0	.
Cc1ccc2cccc(NC(=O)COc3ccccc3[N+](=O)[O-])c2n1	.	7	.	6	.
CCSc1nnc(-c2sc3nnc(-c4ccccc4)c(-c4ccccc4)c3c2N)o1	-14	-2	-27	39*	-4
COc1ccc(-c2cc(C)no2)cc1S(=O)(=O)NCCCN1CCCCCC1	-35	-2	34*	0	-3
COc1cccc(CN2CCc3ccc(NC(=O)CCc4ccc(C)cc4)cc3C2)c1O	-41	-20	31*	0	-7
